Experimental data as given in PubChem BioAssay AID778 (Sanford-Burnham Center for Chemical Genomics, 2007).
Among all 96,000 compounds or so, about 20,000 (21%) were called active.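 How the source made its calls: active means CYP2C19 inhibition above a set limit at 5 µM in the primary screen (cut at about 50% in these data); inactive means the rest.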 The list is a sample of the results.

biological target: Cytochrome P450 2C19 (Homo sapiens) (UniProt P33261); experiment: blockers of cytochrome P450 2C19 activity – biochemical, luminescence, ADME assay, primary screen (AID 778); details: CYP2C19 Supersomes, luciferin-H EGE luminescence, 30 min; at 5 µM; stronger effect = higher value;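 further: plate controls were negative control wells for no effect and 2.5 mM tranylcypromine positive control for full effect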
Sequence (P33261 whole entry, looked up): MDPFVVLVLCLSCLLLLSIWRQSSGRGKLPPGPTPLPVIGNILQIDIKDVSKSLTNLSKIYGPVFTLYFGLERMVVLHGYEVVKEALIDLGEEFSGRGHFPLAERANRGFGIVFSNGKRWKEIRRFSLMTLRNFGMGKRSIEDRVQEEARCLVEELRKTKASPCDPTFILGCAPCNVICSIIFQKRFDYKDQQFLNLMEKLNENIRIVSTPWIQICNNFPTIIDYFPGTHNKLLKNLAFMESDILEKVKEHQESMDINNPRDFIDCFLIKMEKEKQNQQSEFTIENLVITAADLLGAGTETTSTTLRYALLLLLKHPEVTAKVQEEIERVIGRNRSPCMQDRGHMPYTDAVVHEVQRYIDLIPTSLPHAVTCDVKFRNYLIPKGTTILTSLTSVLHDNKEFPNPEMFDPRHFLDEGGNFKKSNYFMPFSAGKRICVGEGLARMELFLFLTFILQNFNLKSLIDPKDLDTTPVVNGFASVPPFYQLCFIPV

SMILES	inhibition
COC(=O)C1=C(C)OC(N)=C(C#N)C1c1cc(OC)ccc1OC (stereo not given)	53.3% (active)
CCOC(=O)N1CCN(Cc2nc3c(c(=O)n(C)c(=O)n3C)n2Cc2ccccc2)CC1	30% (inactive)
O=C(c1ccc2c(c1)OCO2)N1CCN(C(=O)c2ccco2)CC1	17% (inactive)
O=C(/C=C/c1ccc(Cl)cc1Cl)NCc1ccco1	31.8% (inactive)
COC(=O)[C@H](Cc1ccccc1)NC(=O)N1CC(C)OC(C)C1 (stereo not given in full)	8.3% (inactive)
Cn1nc(C(F)(F)F)c(C(=O)Nc2cccc(C(F)(F)F)c2)c1SCc1ccc(Cl)cc1	87.4% (active)
CCOc1ccc(NC(=O)CCS(=O)(=O)c2cccc3nsnc23)cc1	44.4% (inactive)
CC1CCc2c(sc3c2C2=NS(=O)(=O)CCN2C=N3)C1 (stereo not given)	-10% (inactive)
N/C(=N\OC(=O)CCc1ccccc1)c1ccc(Cl)cc1	-1.3% (inactive)
Cc1ccc(NC(=O)COc2ccc(-n3ccnc3)cc2)cc1Cl	99.2% (active)
Cc1cc(Cl)c(S(=O)(=O)NCc2cccnc2)cc1OCC(N)=O	-7.3% (inactive)
O=C(CCCn1c(=O)oc2ccccc21)Nc1cccnc1	24.5% (inactive)
O=C(NC1(C(F)(F)F)NC(=O)N(Cc2cccnc2)C1=O)c1ccccc1Cl (stereo not given)	39.8% (inactive)
Cc1cc(=O)oc(C)c1C(=O)N1CCCCC1	20.5% (inactive)
CN1CCN(Cc2nc3c(c(=O)n(C)c(=O)n3C)n2Cc2cccc3ccccc23)CC1	-17.1% (inactive)
Cc1cc(C)n(-c2nc(SCC(=O)N3CCCC3)c3c4c(sc3n2)CCCC4)n1	49.7% (inactive)
O=C(O)c1cc(S(=O)(=O)N2CCCCCC2)c(Cl)cc1Cl	0% (inactive)
CCOc1ccc(CC(=O)Nc2ccc(S(=O)(=O)Nc3cc(C)on3)cc2)cc1OCC	2% (inactive)
N#CCCN1CCN(S(=O)(=O)c2ccc(S(=O)(=O)NC3CC3)cc2)CC1	-21.3% (inactive)
CCOC(=O)N1CCN(C(=O)c2n[nH]c(=O)c3ccccc23)CC1	-2.6% (inactive)
CCCc1nc(N)nc2c1C(=O)CC(C)(C)C2	7.6% (inactive)
c1ccc(-n2nnnc2N2CCOCC2)cc1	33.5% (inactive)
COc1ccccc1-c1nnc(SCC(=O)N2CC(C)CC(C)C2)o1 (stereo not given)	49.2% (inactive)
COc1ccccc1NC(=O)/C=C/C(N)=O	-0.2% (inactive)
COc1ccc(C2=NOC(C(=O)NCc3ccco3)C2)cc1OC (stereo not given)	-4.7% (inactive)

SMILES	inhibition
CC1Cc2cc(/C(O)=C3\C(=O)C(=O)N(CCN4CCOCC4)C3c3ccccc3F)ccc2O1 (stereo not given)	-2.6% (inactive)
Cc1cc2nc(C)n(CCCNC(=O)Nc3ccccc3)c2cc1C	20.3% (inactive)
CCN1C(=O)/C(=C2\SC(N3CCCCC3)=NC2=O)c2ccccc21	19.9% (inactive)
COc1ccc2c(c1)C(C)=CC(C)(C)N2C(=O)CNCc1ccc2c(c1)OCO2	84.8% (active)
Cc1cc(OC(=O)c2c(Cl)cccc2Cl)nc(C)n1	-6.5% (inactive)
CN(C(=O)c1ccno1)c1nnc(-c2cccnc2)s1	-0.7% (inactive)
O=S(=O)(c1ccc(Sc2nnc3ccccn23)nc1)N1CCOCC1	13.2% (inactive)
CN(C)CCCn1c(N)c(C#N)c2nc(C#N)c(C#N)nc21	-1.9% (inactive)
O=C(Nc1ccc2c(c1)OCO2)C1CC(c2c(F)cccc2Cl)=NO1 (stereo not given)	92.7% (active)
O=C(CN(c1ccc2c(c1)OCCO2)S(=O)(=O)c1ccccc1)Nc1ccc2c(c1)OCO2	26.7% (inactive)
O=C(O)c1cscn1	-12.7% (inactive)
Cn1c(SCC(=O)NC2CCCCC2)nnc1-c1cc2ccccc2o1	44.2% (inactive)
Cc1cc(=O)[nH]c(SCc2cc(Cl)ccc2OC(F)F)n1	29% (inactive)
COc1ccc(N(CCC#N)S(=O)(=O)c2ccc(Cl)cc2)cc1	49.6% (inactive)
S=c1[nH]nc(CSCc2ccc(Cl)cc2Cl)n1-c1ccccc1	64.8% (active)
Cc1cc(C)cc(N(CC(=O)NCC2CCCO2)S(=O)(=O)c2c(C)noc2C)c1 (stereo not given)	82.9% (active)
O=C(Nc1c(Cl)cccc1Cl)C1CCC1	-0.2% (inactive)
CCOc1c(N2CCCCC2)c(=O)c1=O	-3.9% (inactive)
Clc1ccc(-c2cc(COc3ccccc3)no2)cc1Cl	10.4% (inactive)
C/C(=N\c1nc2ccccc2n1C)c1cc(Cl)ccc1O	-5.8% (inactive)
CNC(=O)CSc1nnc(CCc2ccccc2)n1-c1ccccc1	-8.1% (inactive)
N#CCCN1CCN(S(=O)(=O)c2ccc(S(=O)(=O)N3CCCC3)cc2)CC1	-7.1% (inactive)
CSCC[C@H](NC(=O)NCCc1ccc(F)cc1)C(=O)O	72.3% (active)
COc1ccc(C(=O)NC(=S)Nc2ccccc2N2CCN(S(C)(=O)=O)CC2)cc1OC	75.2% (active)
CCOC(=O)c1ccc2c(c1)nc(SCC(=O)NC(C)C)n2CC	85.7% (active)

SMILES	inhibition
CCCn1c(SCC(=O)N2CCc3ccccc32)nnc1-c1ccncc1	83.8% (active)
CCC(=O)NC(=Nc1nc2ccccc2s1)NC(=O)CC	-0.9% (inactive)
CCOc1ccc(N=C2SC(C(=O)O)CC(=O)N2C)cc1 (stereo not given)	1.7% (inactive)
COc1ccc(C)cc1NC(=O)CSc1nc(SC)ns1	35.5% (inactive)
O=C(NCc1ccco1)c1ccc(Cn2c(=O)c3sccc3n(Cc3ccc(F)cc3)c2=O)cc1	79.8% (active)
Cc1nc2cc(NC(=O)NCc3ccccc3)ccc2o1	-8.7% (inactive)
COc1ccc(-c2nc(-c3ccccc3)no2)c(OC)c1	12.8% (inactive)
c1ccc2c(CSCc3nc4ccccc4[nH]3)cccc2c1	89.3% (active)
Cc1nc(NCc2ccccc2)c(C(N)=O)c2c1COC(C)(C)C2	48.5% (inactive)
COC(=O)c1ccc(NC(=O)CSc2nnc(-c3ccncc3)n2C)cc1	54.6% (active)
N#Cc1ccc(C(c2nnnn2CCc2ccccc2)N2CCCCCC2)cc1 (stereo not given)	20.5% (inactive)
CSc1nc(-c2ccco2)nn1C(=O)CCc1ccccc1	-16.6% (inactive)
Cc1ccc(NC(=O)CS(=O)CC(=O)N(c2ccccc2)C(C)C(=O)NC2CCCC2)cc1 (stereo not given)	9.7% (inactive)
CC1(C)CC(=O)C(C=NCCN2CCN(C(=S)Nc3cccc(Cl)c3)CC2)=C(O)C1	60.5% (active)
Cc1ccc(S(=O)(=O)NCCN2CCOCC2)cc1C	24.8% (inactive)
COc1ccc(C2=NOC3(CC(=O)N(c4ccc(C)cc4)C3=O)C2)cc1 (stereo not given)	-13.3% (inactive)
Cc1ccc2cccc(O)c2[n+]1[O-]	1.9% (inactive)
O=C(CSc1nnc(Cc2ccccc2)n1-c1ccccc1)N1CCOCC1	8.2% (inactive)
COC(=O)[C@H](C)NC(=O)Nc1ccc(OC(F)(F)F)cc1	9.5% (inactive)
COC(=O)c1cn(-c2ccccc2)nc1-c1cccnc1	30.5% (inactive)
CC(=O)c1cccc(NC(=O)N2CCCC2C(=O)NCCc2ccccc2)c1 (stereo not given)	30.9% (inactive)
CC(C)N(c1ccccc1)c1ncnc(NCCC(=O)O)c1[N+](=O)[O-]	55% (active)
CCOC(=O)/C(=C\c1ccc([N+](=O)[O-])cc1)C(=O)c1cc(C(C)=O)c(Nc2ccccc2)s1	62.8% (active)
CCOC(=O)CSC1=C(C#N)C(c2sccc2C)CC(=O)N1 (stereo not given)	22.9% (inactive)
Nc1nnnn1/N=C/c1cccs1	1.7% (inactive)

SMILES	inhibition
COC(=O)CSC1=C(C#N)C(c2ccccc2OC)C(C(=O)OC)C(=O)N1 (stereo not given)	55.4% (active)
CCOC(=O)NCc1ccc2c(c1)OCO2	48.5% (inactive)
C=CCn1c(CSc2nc3ccccc3s2)nnc1SCC(=O)NCc1ccco1	24.8% (inactive)
CCOC(=O)c1c(N)sc(C(C)=O)c1C	22.5% (inactive)
COC(=O)C1C(=O)CC(C)(O)C(C(=O)OC)C1c1ccc2c(c1)OCO2 (stereo not given)	29.1% (inactive)
CCOC(=O)c1ccc(N2C(=O)CC(N(C)Cc3ccccc3)C2=O)cc1 (stereo not given)	-4% (inactive)
Cc1ccc(C(=O)Nc2c(C#N)c(C)c(C)n2Cc2ccccc2)cc1	23.9% (inactive)
COc1ccc(F)cc1S(=O)(=O)Nc1ccc2c(c1)OCO2	69.4% (active)
Cc1ccc(C(=O)COc2cccc(NC(=O)c3ccco3)c2)cc1	32.7% (inactive)
NC(=O)C1CCN(C2OC(=O)c3ccccc32)CC1 (stereo not given)	-2% (inactive)
c1cc(-c2nn[nH]n2)ccc1CN1CCCCC1	-11.4% (inactive)
COc1cc(N=Cc2c(O)[nH]c3ccccc23)cc(OC)c1OC	63.9% (active)
Cc1cc(C)cc(NC(=O)c2cccc(NC(=O)C3C4CC5OC(=O)C3C5C4)c2)c1 (stereo not given)	3% (inactive)
CCN(CC)S(=O)(=O)N1CCC(C(=O)NC(C)CCc2ccccc2)CC1 (stereo not given)	-8.4% (inactive)
COC(=O)c1c(-c2cccs2)csc1NC(=O)CSc1ncnc2sc(C)c(C)c12	16.1% (inactive)
O=C1Nc2cc(Cl)c(Cl)cc2N(O)N1c1cc(Cl)cc(Cl)c1	-1.7% (inactive)
Cc1ccccc1NC(=O)NCc1ccco1	-11.9% (inactive)
COc1ccc(CNC(=O)C2CCN(S(=O)(=O)N3CCOCC3)CC2)cc1	-11.9% (inactive)
CS(=O)(=O)N(CC(=O)N1CCOCC1)c1ccc2c3c(cccc13)CC2	32.7% (inactive)
O=S(=O)(N1CCCCC1)N1CCNCC1	-28.7% (inactive)
Cc1cc(C)c(OCC(=O)N/N=C/c2ccco2)c(C)c1	41.2% (inactive)
COc1ccc(C2C=C(c3ccc(Br)cc3)Nc3nc(NS(C)(=O)=O)nn32)cc1 (stereo not given)	3.9% (inactive)
COc1ccc(NC(=O)CCNC(=O)Cn2ccc3ccccc3c2=O)c(OC)c1	-2.7% (inactive)
Nc1nonc1C(=O)NCCc1ccccc1	31.5% (inactive)
COc1ccc(-c2cc(C3CCN(c4ncccc4[N+](=O)[O-])CC3)[nH]n2)cc1	84.8% (active)
